Test results published in ChEMBL document CHEMBL3988442, “University of Dundee, Small-Polar-MMV Screening Library” (2021).
Hit rate of the full screen: of about 48,000 compounds, about 13,000 (27%) showed an effect of 50% or more. The list shows a part of the results.

system: Wolbachia pipientis; test: Anti-Wolbachia Cell-Based Screen; format: functional; design: scale not given: in the data most compounds retested in dose-response had high values; conditions: 5 µM

Structure (SMILES)	Percent Effect
CSc1ccc(C(CC(=O)O)NC(=O)c2cc(C)on2)cc1 (stereo not drawn)	6.189%
O=C(c1cnc(-c2cccs2)s1)N1CCCC(n2cccn2)C1 (stereo not drawn)	0.5894%
NC(=O)CC1CCN(CC(O)c2ccc(Br)cc2)CC1 (stereo not drawn)	25.42%
COc1cccc(NC(=O)CN(C(C)C)C2CC2)c1	1.237%
CC(C)C(=O)NCC(=O)N(C)C1CCCN(C2Cc3ccccc3C2)C1 (stereo not drawn)	-0.79%
COc1ccc(N2CCN(C(=O)COc3nccc(C)n3)CC2)cc1	79.4%
CCC(C)N(Cc1sccc1C)C(=O)c1ccc2cccnc2n1 (stereo not drawn)	114.4%
CCc1nc(CN(C)C(=O)NCc2cccc(NC(C)=O)c2)cs1	-8.024%
CCc1noc(C)c1C(=O)N1CCN(c2nc(C)cc(OC)n2)CC1	-4.975%
Cc1ccc(-c2nc(CN3CCn4c(nnc4C4CC4)C3)cs2)o1	3.918%
CCc1nc(CN2CCCN(c3nccs3)CC2)no1	1.816%
O=C(c1ccc2cccc(F)c2n1)N1CCN(CCn2cncn2)CC1	-17.81%
O=C(NCCc1nccs1)C1CCCN(Cc2ccco2)C1 (stereo not drawn)	-29.34%
O=C(c1ccoc1)N1CC[C@H]2C[C@@H](c3nnc(C4CC4)o3)O[C@@H]2C1	103%
Cc1cc2nc(CO[C@H]3CN(C4CCN(C)CC4)C[C@H]3F)[nH]c2cc1C	-19.54%
CCS(=O)(=O)N1CCN(CCn2cccn2)c2nc(C)ccc2C1.O=C(O)C(F)(F)F	99.61%
CN(Cc1cc(C2CC2)[nH]n1)C(=O)C(c1cccnc1)N1CCCC1 (stereo not drawn)	5.078%
COCCn1ccnc1CN1CCc2[nH]cnc2C1c1ccccn1 (stereo not drawn)	80.05%
COCc1noc(-c2ccc(N3CCCC3c3nccs3)nc2)n1 (stereo not drawn)	1.711%
CSCCCNC(=O)C(c1cccc(F)c1)N(C)C (stereo not drawn)	-14.22%
Cc1ccc(-c2cn[nH]c2C2CCCN(c3cnccn3)C2)cc1 (stereo not drawn)	-26.5%
CCCn1cc(C(=O)N2CCCC(Cc3nccs3)C2)cn1 (stereo not drawn)	95.18%
C[C@]1(O)CN(CCO)CC[C@@H]1Oc1cccc(F)c1	120.3%
CO[C@@H]1CCN(Cc2cnn(C)c2)[C@@H]2CN(Cc3ccco3)C[C@@H]21.O=C(O)C(F)(F)F.O=C(O)C(F)(F)F	6.003%
CCc1noc(C2CCCCN2C(=O)c2ccn(C3CCCC3)n2)n1 (stereo not drawn)	52.74%
CNc1ncc(CN(C)C2CCN(C(C)C)CC2)cn1	131.8%

Structure (SMILES)	Percent Effect
COc1ncc(-c2cc(NCCN(C)C)nc3[nH]ccc23)c(OC)n1	-3.716%
O=C(c1ccccc1)N1CCN(CC2CCOc3ccccc3C2)CC1 (stereo not drawn)	-9.678%
FC(F)Oc1ccccc1CNCc1cc(Br)c2c(c1)OCO2	6.017%
CC(C)c1nccn1C(C)C(=O)NCc1noc(Cc2cccs2)n1 (stereo not drawn)	8.731%
Cc1cc(N2CCC(Cc3ccncc3)C2)ncn1 (stereo not drawn)	95.84%
CN1C[C@H](O)[C@]2(CCN(Cc3ccc(F)c(F)c3)C2)S1(=O)=O	108.2%
CS(=O)(=O)CCc1ncnn1-c1ccc(F)c(Cl)c1	-1.677%
Cc1cn2c(n1)CCC(NS(=O)(=O)c1sc(C)nc1C)C2 (stereo not drawn)	-17.67%
COc1ccnc(CN2CCCC(CCc3ccccc3)C2)c1OC (stereo not drawn)	-14.6%
Cc1cnn(CCNCc2ccccc2OCc2cccnc2)c1	-3.699%
CCN(Cc1ccoc1)C(=O)c1ccncc1O	2.225%
O=C(C1CC=CC1)N1CC[C@@H](O)[C@H]1Cc1cccnc1	109.3%
NCCC1CN(c2nc(-c3ccccc3)nc3c2CCNC3)CCO1 (stereo not drawn)	-13.03%
CCc1[nH]c2c(CNc3nc(C)cc(NC)n3)cc(C)cc2c1C	-10.73%
COC(=O)CC(NC(=O)c1cccc(CS(C)(=O)=O)c1)c1cccs1 (stereo not drawn)	18.46%
COC(=O)Cc1cccc(NC(=O)Cc2ccon2)c1	4.933%
Fc1ccccc1-c1cccc(C2CCCN(C3CCOCC3)C2)n1 (stereo not drawn)	71.52%
Cc1ccnc(N2CCCC(c3nccn3C(C)C)C2)n1 (stereo not drawn)	2.014%
Cc1noc(CNc2ccccc2CC(=O)N(C)C)n1	-7.553%
CC(C)c1nccn1C1CCCN(C(=O)c2ccn(C)c(=O)c2)C1 (stereo not drawn)	-3.204%
CCN(Cc1ccc2c(c1)OCO2)C(=O)c1ccc(C)[nH]c1=O	-8.548%
O=C(NCCN1CCOC1=O)c1cnc(-c2cccnc2)nc1	103%
C1CCN(CCOC2CCNCC2)CC1	5.861%
CC(C1CC1)N(C(=O)CNc1ccc(C#N)cc1)C1CC1 (stereo not drawn)	-11.75%
CN(C)CCNCC1(O)CCCN(Cc2cccc(F)c2F)C1=O (stereo not drawn)	-8.676%
Cc1ccccc1-c1cc(C(=O)N2CCn3c(C)nnc3C2)[nH]n1	-2.104%

Structure (SMILES)	Percent Effect
O=S1(=O)CCN(c2nc(C3CC3)ns2)CC1	-15.72%
COc1c(CNCc2cccnc2N2CCCCC2)c(C)nn1C	105.9%
Cc1ccc(-c2nnc(CN3CCCCC3Cn3cncn3)o2)cc1 (stereo not drawn)	107.2%
COCCNC(=O)[C@@H]1CC[C@@H]2[C@@H](CCN2c2ncc(F)cn2)O1.O=C(O)C(F)(F)F	-10.3%
Clc1ccc(CNc2ccc(Cl)cn2)cc1	-12.24%
Cc1nn(CCC#N)c(C)c1[C@@H]1C=C[C@@H](NCc2ccc(F)cc2)C1	-3.605%
CCn1ccnc1CN1CCN(CCOc2cccc(C#N)c2)CC1	-6.749%
O=C(O)C(F)(F)F.c1cncc(CN2Cc3nccn3CC(Cn3cncn3)C2)c1 (stereo not drawn)	126.5%
OCC1(CCOc2ccccc2)CCN(c2ccc(Cl)cn2)CC1	-3.583%
COC(=O)CCCN(C)C(c1cccnc1)c1ccc(F)cc1F (stereo not drawn)	-20.53%
CCOCCN1CCN(CC(=O)NC2(C#N)CCCC2)CC1CC (stereo not drawn)	-13.43%
OC1(c2cn(C3CCN(C4CCSC4)CC3)nn2)CCCC1 (stereo not drawn)	-22.68%
CCOC(=O)C1CCCCN1Cc1c[nH]nc1-c1ccc(F)cc1F (stereo not drawn)	-25.87%
CCN1N=C(C(=O)N2CCCC(c3nc(C)c(C)s3)C2)CCC1=O (stereo not drawn)	92.25%
COc1ncccc1CNCc1c(C(C)C)nn(C)c1OC	1.463%
Cn1cc(CN2CCCC(CCc3ccc(F)c(F)c3)C2)cn1 (stereo not drawn)	-4.852%
OCc1cc2ccccc2nc1NCC1CC1	2.516%
Cc1cc(Cn2cc(C#N)c(=O)c3ccccc32)on1	-11.07%
CNC(=O)CC1COCCN1C(=O)C1(c2ccc(Cl)cc2)CCC1 (stereo not drawn)	-7.784%
CCc1cc(C(=O)N2CCc3c(ncn3CCc3ccccc3)C2)[nH]n1	0.9556%
CC(C)n1c(=O)c2ccccc2n(CCN(C)C)c1=O.Cl	91.55%
Cn1ccnc1CN1CCC2(CC1)CN(CC1CC1)C(=O)CO2	-0.08379%
COCCc1noc(CN2C(=O)OC[C@@H]2C(C)C)n1	-4.227%
CNS(=O)(=O)CCNc1cc(C)nc2cc(C)nn12	-6.261%
CCOc1cccc(CCNC(=O)Cc2cccc(O)c2)n1	19.48%
COc1ccc(Cl)cc1-n1nc(C2CCCC2)nc1Cn1cnnn1	-18.77%

Structure (SMILES)	Percent Effect
CS(=O)(=O)Cc1nc(CNc2c(F)cc(F)cc2F)cs1	22.22%
CCc1c(C)nc(SCc2ccccn2)[nH]c1=O	110.7%
OCCN(Cc1cccnc1)c1ncc(Br)cn1	-8.725%
O=C(O)c1cc(-n2cc3c(n2)CCC3)cc(S(=O)(=O)NC2CCCC2)c1	-14.64%
CCc1cnc(C)nc1NCC(O)CN1CCCCCC1 (stereo not drawn)	-1.473%
CCN(CC)S(=O)(=O)c1ccc2c(c1)N(Cc1ccncc1)C(=O)CS2	122%
COCCN(Cc1nccs1)C(=O)c1cc(-c2ccc(C)s2)n[nH]1	-12.01%
O=C(c1csnn1)N1CCCC(n2cncn2)C1 (stereo not drawn)	98.21%
Cc1noc(C)c1S(=O)(=O)N1CCc2nc(C3CCNCC3)ncc2C1.Cl	92.39%
COCCc1noc(CN2CCCC2Cn2nc(C)cc2C)n1 (stereo not drawn)	100.2%
Cc1cc(CN2CCCC(Cn3cncn3)C2)on1 (stereo not drawn)	123.2%
CN(Cc1cnn(C)c1)C(=O)CN1CCCC1Cn1cncn1 (stereo not drawn)	-17.06%
COc1ccc(Cn2nc(C(N)=O)ccc2=O)c(Cl)c1	8.088%
CCc1c(C)nn(CCNC(=O)c2cnn[nH]2)c1C	-18.26%
O=C(c1ccoc1)N1CCCC1C1CCN(Cc2ccccc2)CC1 (stereo not drawn)	-51.53%
CC1CCN(C(=O)CCN2Cc3ccccc3C[C@H]2C(N)=O)C1 (stereo partly drawn)	-2.608%
CC(NC(=O)NCCCOC1CCCCC1)c1nncn1C (stereo not drawn)	12.39%
CC[C@@]1(O)CCN(C(=O)CCc2cnn(C)c2)C[C@H]1O	-7.505%
Cc1nc(C)n(CC2CCCCN2CC(=O)N(C)Cc2ccco2)n1 (stereo not drawn)	-3.611%
Cc1ccoc1-c1nnc(CN2CCCC(Cn3cncn3)C2)o1 (stereo not drawn)	-5.411%
CCNC(=O)N(C)C(c1ccccc1)c1ccccn1 (stereo not drawn)	96.55%
COc1ccc(Oc2ncccc2NC(=O)N2CC[C@H](O)C2)cc1	8.282%
Cc1cc(C(=O)NC2CCN(C(=O)Nc3cccnc3)CC2)c(C)o1	20.93%
O=S(=O)(Cc1c(F)cccc1Cl)NCCCN1CCCCCC1	1.36%
Cc1ncsc1CN1CCC2(CC1)CC(=O)N(Cc1ccc(Cl)cc1)C2	-0.4744%
